Data on eight molecules can be found in PubChem BioAssay (NCI).

Values joined by “and” are separate entries in the source; they are usually repeats but may differ in a detail not shown here. Equal entries are not always repeated. The panel holds about 79,000 compounds, 15% with a hit somewhere; the sample as a whole holds those more often. Where a structure was tested more than once in an assay, its records may differ in their call. Active and inactive are the calls of the source. No stated cut-off is given here; in the data, active means growth inhibition above about 70%; inactive means the rest.

The nature of assay [1]: NCI Yeast Anticancer Drug Screen. Data for the rad50 strain (AID 155).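 Further: 0% = growth of vehicle-only cultures of the same strain.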 Particulars: S. cerevisiae rad50 strain growth inhibition, stronger effect = higher value. The gist of the method: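 A DNA repair-deficient yeast mutant serves as the test organism; compound-induced growth inhibition is calculated against vehicle-treated cells.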
Assay [2] can be described thus: NCI Yeast Anticancer Drug Screen. Data for the mec2-1 strain (AID 157). Particulars: S. cerevisiae mec2-1 strain, stronger effect = higher value. The gist of the method: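 Yeast mec2-1 mutant treated with compound. Readout: growth inhibition vs vehicle controls.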
Assay [3] is described as follows: NCI Yeast Anticancer Drug Screen. Data for the sgs1 mgt1 strain (AID 161).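 Further: 0% = growth of cultures given vehicle only.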 The note with it: S. cerevisiae sgs1 mgt1 strain, stronger effect = higher value. The method in brief: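 Inhibition of yeast growth, normalised to vehicle-treated controls, is reported for a strain bearing genetic alterations in DNA damage repair.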
A short description of assay [4]: NCI Yeast Anticancer Drug Screen. Data for the cln2 rad14 strain (AID 165).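 Further: 0% = growth equal to vehicle treated cultures.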 The note with it: S. cerevisiae cln2 rad14 strain, stronger effect = higher value. The gist of the method: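 cln2 rad14 yeast strain; compound exposure; growth inhibition read vs vehicle controls.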
Assay [5] is described as follows: NCI Yeast Anticancer Drug Screen. Data for the bub3 strain (AID 167). The note with it: S. cerevisiae bub3 mutant strain, stronger effect = higher value. The gist of the method:
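Inhibition values come from growth of compound-treated mutant yeast normalised to vehicle-treated controls.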

Assay [6] is described as follows: NCI Yeast Anticancer Drug Screen. Data for the mlh1 rad18 strain (AID 175). Particulars: S. cerevisiae mlh1 rad18 strain growth inhibition, stronger effect = higher value. The method in brief: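 Yeast w/ defined DNA-repair lesions; compound exposure; growth vs vehicle controls → % inhibition.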
The mark [7] stands for this setting: at 5.0 µM (retest, dose inferred, filed as 0.5).
Setting [8] is: at 50.0 µM (retest, dose inferred, filed as 5.0).

Turning to `Cc1ccc(NCCN(C)C)c2c(=O)c3cc(O)ccc3sc12`, the growth inhibition in assay [1] (setting [7]) was 27% (inactive); in assay [1] (setting [8]), 99% (active); in assay [1] (at 50.0 µM), 88.7% (active); in assay [2] (setting [7]), 5% (inactive); in assay [2] (setting [8]), 99% (active); in assay [2] (at 50.0 µM), 91.3% (active). Also, the growth inhibition in assay [3] (setting [7]) is 10% (inactive); in assay [3] (setting [8]), 99% (active); in assay [3] (at 50.0 µM), 91.2% (active); in assay [4] (setting [7]), 15% (inactive); in assay [4] (setting [8]), 98% (active); in assay [4] (at 50.0 µM), 90% (active). The growth inhibition in assay [5] (setting [7]) was 4% (inactive); in assay [5] (setting [8]) it was 98% (active); in assay [5] (at 50.0 µM) it was 88.4% (active); in assay [6] (setting [7]), 18% (inactive); in assay [6] (setting [8]), 99% (active).
In the case of `CC(C)(C)OC(=O)NOc1ccc([N+](=O)[O-])cc1[N+](=O)[O-]`, the growth inhibition is 22% (inactive) in assay [1] (setting [7]); 99% (active) in assay [1] (setting [8]); 98.7% (active) and 99.5% (active) in assay [1] (at 50.0 µM); 4% (inactive) in assay [2] (setting [7]); 100% (active) in assay [2] (setting [8]); 99.5% (active) and 99.7% (active) in assay [2] (at 50.0 µM). Further, the growth inhibition in assay [3] (setting [7]) was 38% (inactive); in assay [3] (setting [8]) it was 100% (active); in assay [3] (at 50.0 µM), 99.5% (active); in assay [4] (setting [7]) it was 8% (inactive); in assay [4] (setting [8]) it was 99% (active); in assay [4] (at 50.0 µM), 97.2% (active) and 99.5% (active). Moreover, the growth inhibition in assay [5] (setting [7]) is 9% (inactive); in assay [5] (setting [8]), 99% (active); in assay [5] (at 50.0 µM), 99.2% (active) and 99.5% (active); in assay [6] (setting [7]), 68% (inactive); in assay [6] (setting [8]), 97% (active); in assay [6] (at 50.0 µM), 99.2% (active) and 99.7% (active).
For `COc1cc(OC)c(OC)cc1/C=C\c1ccnc2ccccc12`, the growth inhibition is 19% (inactive) in assay [1] (setting [7]); 73% (active) in assay [1] (setting [8]); 33.8% (inactive) in assay [1] (at 50.0 µM); 13% (inactive) in assay [2] (setting [7]); 65% (inactive) in assay [2] (setting [8]); 37% (inactive) in assay [2] (at 50.0 µM). In addition, the growth inhibition in assay [3] (setting [7]) was 10% (inactive); in assay [3] (setting [8]), 88% (active); in assay [3] (at 50.0 µM), 88.4% (active); in assay [4] (setting [7]), 18% (inactive); in assay [4] (setting [8]) it was 57% (inactive); in assay [4] (at 50.0 µM), 41.5% (inactive). Also, the growth inhibition in assay [5] (setting [7]) was 6% (inactive); in assay [5] (setting [8]), 79% (active); in assay [5] (at 50.0 µM) it was 62.8% (inactive); in assay [6] (setting [7]), 13% (inactive); in assay [6] (setting [8]), 83% (active).
Turning to `COc1ccc2nc(C)cc(NCCCCCCCCCNc3cc(C)nc4ccc(OC)cc34)c2c1`, the growth inhibition in assay [1] (setting [7]) is -17% (inactive); in assay [1] (setting [8]), 94% (active); in assay [1] (at 50.0 µM) it was 83.4% (active); in assay [2] (setting [7]), -30% (inactive); in assay [2] (setting [8]) it was 94% (active); in assay [2] (at 50.0 µM), 87.9% (active). For the same molecule, the growth inhibition in assay [3] (setting [7]) was -2% (inactive); in assay [3] (setting [8]), 96% (active); in assay [3] (at 50.0 µM), 80.8% (active); in assay [4] (setting [7]) it was -11% (inactive); in assay [4] (setting [8]), 75% (active); in assay [4] (at 50.0 µM), 71% (active). For the same molecule, the growth inhibition was -40% (inactive) in assay [5] (setting [7]); 88% (active) in assay [5] (setting [8]); 78.5% (active) in assay [5] (at 50.0 µM); -21% (inactive) in assay [6] (setting [7]); 93% (active) in assay [6] (setting [8]).
In the case of `CCOP(=O)(OCC)C(C)(CC)NC(=O)C(C(F)(F)F)C(F)(F)F` (stereo unspecified), the growth inhibition in assay [1] (setting [7]) is 21% (inactive); in assay [1] (setting [8]), 21% (inactive); in assay [1] (at 50.0 µM) it was -5.45% (inactive) and 2.5% (inactive); in assay [2] (setting [7]), 23% (inactive); in assay [2] (setting [8]) it was 13% (inactive); in assay [2] (at 50.0 µM), -14.8% (inactive) and 4% (inactive). The growth inhibition in assay [3] (setting [7]) was 16% (inactive); in assay [3] (setting [8]), 13% (inactive); in assay [3] (at 50.0 µM), -8.75% (inactive) and -2.6% (inactive); in assay [4] (setting [7]), 18% (inactive); in assay [4] (setting [8]), 24% (inactive); in assay [4] (at 50.0 µM), 5.65% (inactive) and -1.65% (inactive). Further, the growth inhibition in assay [5] (setting [7]) is 20% (inactive); in assay [5] (setting [8]), 19% (inactive); in assay [5] (at 50.0 µM), -4.95% (inactive) and -8.05% (inactive); in assay [6] (setting [7]) it was 23% (inactive); in assay [6] (setting [8]), 18% (inactive); in assay [6] (at 50.0 µM), 8.65% (inactive) and -16.8% (inactive).
For `O=S(=O)(O)c1ccc(-c2c3nc(c(-c4ccc(S(=O)(=O)O)cc4)c4ccc([nH]4)c(-c4ccc(S(=O)(=O)O)cc4)c4nc(c(-c5ccc(S(=O)(=O)O)cc5)c5ccc2[nH]5)C=C4)C=C3)cc1`, the growth inhibition is 61% (inactive) and 82% (active) in assay [1] (setting [7]); 94% (active) and 91% (active) in assay [1] (setting [8]); 92.8% (active) and 94.3% (active) in assay [1] (at 50.0 µM); 72% (active) and 96% (active) in assay [2] (setting [7]); 97% (active) and 95% (active) in assay [2] (setting [8]); 96.8% (active) and 87.5% (active) in assay [2] (at 50.0 µM). Moreover, the growth inhibition is 74% (active) and 68% (inactive) in assay [3] (setting [7]); 29% (inactive) and 51% (inactive) in assay [3] (setting [8]); 94.8% (active) and 91.8% (active) in assay [3] (at 50.0 µM); 32% (inactive) and 40% (inactive) in assay [4] (setting [7]); 80% (active) and 67% (inactive) in assay [4] (setting [8]); 91.8% (active) and 91.4% (active) in assay [4] (at 50.0 µM). Further, the growth inhibition in assay [5] (setting [7]) was 51% (inactive) and 64% (inactive); in assay [5] (setting [8]), 92% (active) and 83% (active); in assay [5] (at 50.0 µM) it was 93.6% (active) and 92.8% (active); in assay [6] (setting [7]), 74% (active) and 93% (active); in assay [6] (setting [8]) it was 92% (active) and 93% (active); in assay [6] (at 50.0 µM), 96% (active) and 91.2% (active).
In the case of `ClCCCN(CCCCl)c1ccc(C=Nc2cccc(Cl)c2)cc1`, the growth inhibition in assay [1] (setting [7]) was 16% (inactive); in assay [1] (setting [8]), 89% (active); in assay [1] (at 50.0 µM) it was 91.3% (active); in assay [2] (setting [7]), -4% (inactive); in assay [2] (setting [8]) it was 8% (inactive); in assay [2] (at 50.0 µM) it was -1.2% (inactive). The growth inhibition is 24% (inactive) in assay [3] (setting [7]); 90% (active) in assay [3] (setting [8]); 92.8% (active) in assay [3] (at 50.0 µM); 8% (inactive) in assay [4] (setting [7]); 88% (active) in assay [4] (setting [8]); 86.2% (active) in assay [4] (at 50.0 µM). Also, the growth inhibition is -4% (inactive) in assay [5] (setting [7]); -14% (inactive) in assay [5] (setting [8]); -13% (inactive) in assay [5] (at 50.0 µM); 17% (inactive) in assay [6] (setting [7]); 89% (active) in assay [6] (setting [8]); 78.5% (active) in assay [6] (at 50.0 µM).
As for `Nc1ncnc2c1ncn2C1SC(CO)C(O)C1O` (stereo unspecified), the growth inhibition was 0% (inactive) in assay [1] (setting [7]); 8% (inactive) in assay [1] (setting [8]); 4.35% (inactive) and 13.3% (inactive) and 42.6% (inactive) in assay [1] (at 50.0 µM); -6% (inactive) in assay [2] (setting [7]); 5% (inactive) in assay [2] (setting [8]); 32.3% (inactive) and 4.55% (inactive) and -7.25% (inactive) in assay [2] (at 50.0 µM). Further, the growth inhibition in assay [3] (setting [7]) was 0% (inactive); in assay [3] (setting [8]) it was 7% (inactive); in assay [3] (at 50.0 µM), 3.2% (inactive) and 3.55% (inactive) and 36.1% (inactive); in assay [4] (setting [7]), -4% (inactive); in assay [4] (setting [8]), -4% (inactive); in assay [4] (at 50.0 µM), 11.2% (inactive) and 44.8% (inactive) and 2.35% (inactive). The growth inhibition in assay [5] (setting [7]) was -3% (inactive); in assay [5] (setting [8]) it was -7% (inactive); in assay [5] (at 50.0 µM), -21.4% (inactive) and -3.85% (inactive) and -4.3% (inactive); in assay [6] (setting [7]), 13% (inactive); in assay [6] (setting [8]), 25% (inactive); in assay [6] (at 50.0 µM), 14.7% (inactive) and 4.75% (inactive) and -3.25% (inactive).
